The panel holds about 83,000 compounds, 20% with a hit somewhere; the sample as a whole holds those more often.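 Negative percent growth values reflect cell death: -40 means 40% of the cells present at the start died, and -100 means all died.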 A number with no mark means an inactive call. The source made the active and inactive calls. How the source made its calls: active means growth percent below 10; inactive means the rest.

The values that follow come from PubChem BioAssay (NCI).

Among the test systems are SK-MEL-2 melanoma; EKVX NSCLC; SN12C renal; UO-31 renal; ACHN renal; A498 renal; CCRF-CEM leukemia; MOLT-4 leukemia; TK-10 renal; CAKI-1 renal.
Test in all cases: NCI-60 one-dose screen, 48 h (100 = growth as untreated, 0 = no growth, -100 = all killed)
Holding throughout (settings): 10 µM unless noted

Take `CCCCCCCCCCCCCCCc1ccc(C(=O)C[n+]2ccccc2)cc1`: the growth is -80.9% (active) in the assay with SK-MEL-2 melanoma; -51.6% (active) in the assay on EKVX NSCLC; -60.7% (active) with SN12C renal; -97.2% (active) in the assay on UO-31 renal; -49.3% (active) in the assay with ACHN renal; 41.1% with A498 renal. Further, the growth was -62.1% (active) in the assay with CCRF-CEM leukemia and -76.3% (active) in the assay with MOLT-4 leukemia.

On to `Cc1cc2nc(CC(=O)c3ccncc3)c(=O)[nH]c2cc1C`, for which the growth in the assay with SK-MEL-2 melanoma is 115%; with EKVX NSCLC, 56.1%; with SN12C renal it was 84.7%; with TK-10 renal, 107%; in the assay with ACHN renal, 93.6%; in the assay on CAKI-1 renal it was 82.9%. Also, the growth is 98.4% with A498 renal, 93.6% in the assay on CCRF-CEM leukemia and 104% in the assay with MOLT-4 leukemia.

Turning to `CCCCCC[C@@H](O)C/C=C\CCCCCCCC(=O)OCCOC`, the growth with SK-MEL-2 melanoma was 97.6%; in the assay with EKVX NSCLC, 79.1%; in the assay with SN12C renal, 98.3%; in the assay on TK-10 renal, 99.1%; in the assay on ACHN renal, 100%; in the assay on CAKI-1 renal, 103%. Moreover, the results for the growth in the assay on A498 renal, in the assay with CCRF-CEM leukemia and in the assay with MOLT-4 leukemia were 107%, 94.3% and 122%, respectively.

On to `CCc1oc2ccccc2c1C(=O)c1cc(Br)c(O)c(Br)c1`, for which the growth in the assay with SK-MEL-2 melanoma was 59.6%; with EKVX NSCLC, 73.6%; in the assay on UO-31 renal, 84.3%; in the assay with TK-10 renal, 125%; with ACHN renal, 84.2%; in the assay on CAKI-1 renal, 63.6%. The values for the growth in the assay on A498 renal, with CCRF-CEM leukemia and with MOLT-4 leukemia were 67.2%, 41.8% and 83.9%, respectively.

With `O=C(c1ccccc1)C(Br)C(Br)c1ccccc1` (stereo unspecified), the growth is 75.5% in the assay with SK-MEL-2 melanoma; 108% in the assay on EKVX NSCLC; 104% in the assay on SN12C renal; 103% in the assay with TK-10 renal; 18.8% with ACHN renal; -50.2% (active) in the assay with CAKI-1 renal. Moreover, the growth in the assay with A498 renal was 88.4%; with CCRF-CEM leukemia, -14% (active); with MOLT-4 leukemia, 47.5%.

Take `COC(=O)C(=[N+]=[N-])C(=O)c1ccc([N+](=O)[O-])o1`: the growth in the assay with SK-MEL-2 melanoma is 95.5%; in the assay with EKVX NSCLC it was 111%; with SN12C renal, 90.9%; in the assay on UO-31 renal it was 89.7%; with ACHN renal it was 67.1%; with CAKI-1 renal, 104%. In addition, the values for the growth in the assay on A498 renal, with CCRF-CEM leukemia and with MOLT-4 leukemia were 69.1%, 83.9% and 93.6%, respectively.

In the case of `COc1cc([C@@H]2c3cc4c(cc3[C@H](OC3OC5COC(c6ccccc6)OC5C(O)C3O)[C@H]3COC(=O)[C@H]23)OCO4)cc(OC)c1OC` (stereo partly specified), the growth with SK-MEL-2 melanoma is 2.6% (active); with EKVX NSCLC it was 74.7%; with SN12C renal, 41.8%; in the assay on UO-31 renal it was 35.2%; in the assay with ACHN renal it was 32.6%; in the assay with CAKI-1 renal it was 31%. For the same compound, the growth with A498 renal was 26.2%; in the assay on CCRF-CEM leukemia, 16.2%; in the assay on MOLT-4 leukemia, -7.44% (active).

As for `CN(C)CC(C)(CN(C)C)C(=O)/C=C/c1c(Cl)cccc1Cl`, the growth in the assay on SK-MEL-2 melanoma was 79.7%; in the assay with EKVX NSCLC, 5.55% (active); in the assay on SN12C renal, 50.9%; with TK-10 renal, -8.98% (active); in the assay with ACHN renal it was -100% (active); in the assay on CAKI-1 renal, 52.7%. Moreover, the growth in the assay with A498 renal was 119%; with CCRF-CEM leukemia, -4.65% (active); in the assay on MOLT-4 leukemia, -19.3% (active).

For `CCC(=O)c1cc([N+](=O)[O-])c(Br)s1`, the growth was 106% in the assay on SK-MEL-2 melanoma; 104% with EKVX NSCLC; 74.7% in the assay with UO-31 renal; 96.6% in the assay with TK-10 renal; 95.8% in the assay with CAKI-1 renal; 87% in the assay with A498 renal. The growth with CCRF-CEM leukemia is 1.7% (active); in the assay with MOLT-4 leukemia it was 33.9%.

In the case of `Cc1cc(C(N)=O)cc(C)c1C(=O)OCCCl`, the growth was 119% in the assay on SK-MEL-2 melanoma; 89.1% in the assay on EKVX NSCLC; 86.2% in the assay on UO-31 renal; 106% in the assay with TK-10 renal; 108% with ACHN renal; 97.6% in the assay on CAKI-1 renal. The results for the growth with A498 renal, with CCRF-CEM leukemia and with MOLT-4 leukemia were 98.8%, 112% and 95.8%, respectively.

For the compound `O=C1/C(=C/c2ccccn2)CCc2ccccc21`, the growth in the assay with SK-MEL-2 melanoma was 105%; in the assay with SN12C renal it was 102%; in the assay with UO-31 renal, 101%; in the assay with TK-10 renal, 95.4%; in the assay with ACHN renal, 104%; in the assay on CAKI-1 renal, 84.8%. Further, the values for the growth in the assay with A498 renal, in the assay with CCRF-CEM leukemia and in the assay with MOLT-4 leukemia were 77.7%, 51.6% and 49%, respectively.

`NCCCN(CCCN)CCCNCc1c2ccccc2c(CNCCCN(CCCN)CCCN)c2ccccc12`: the growth in the assay on SK-MEL-2 melanoma is 100%; in the assay on EKVX NSCLC it was 89.4%; with UO-31 renal, 72.4%; with TK-10 renal, 97.5%; in the assay with ACHN renal, 100%; in the assay with A498 renal, 95.4%. Further, the growth with CCRF-CEM leukemia was 102%; in the assay on MOLT-4 leukemia it was 98.8%.

Take `C[C@@]1(CO)[C@H](O)CC[C@@]2(C)[C@H]1CC[C@H]1C[C@@H]3C[C@@]12CC[C@@]3(O)COC(=O)CN`: the growth in the assay with SK-MEL-2 melanoma is 102%; in the assay on EKVX NSCLC it was 74.2%; in the assay on UO-31 renal, 22.7%; in the assay with TK-10 renal, 85.3%; in the assay on ACHN renal it was 14.6%; in the assay on CAKI-1 renal, 17%. The results for the growth in the assay with CCRF-CEM leukemia and with MOLT-4 leukemia were 32.8% and 28.2%, respectively.

For `O=C(/C(Cl)=N/O)c1ccc(-c2ccccc2)cc1`, the growth in the assay with SK-MEL-2 melanoma is 110%; in the assay with SN12C renal it was 103%; with UO-31 renal, 57.9%; with TK-10 renal, 106%; in the assay with ACHN renal, 86.8%; in the assay with CAKI-1 renal, 91.1%. In addition, the growth was 123% in the assay on A498 renal, 8.56% (active) with CCRF-CEM leukemia and 83.3% in the assay with MOLT-4 leukemia.

For `CCCCC(CCc1ccc([N+](=O)[O-])cc1)(C(C)=O)C(=O)OCC` (stereo unspecified), the growth is 99.6% in the assay on SK-MEL-2 melanoma; 103% with SN12C renal; 67.7% in the assay with UO-31 renal; 97.3% in the assay with TK-10 renal; 114% with ACHN renal; 96.8% in the assay with CAKI-1 renal. The values for the growth in the assay with A498 renal, in the assay with CCRF-CEM leukemia and in the assay with MOLT-4 leukemia were 50.6%, 94.5% and 90.3%, respectively.
